PubChem BioAssay AID2221 (Broad Institute, 2009)
Among all 290,000 compounds or so, about 2,200 (0.76%) were called active. Many of the other results were omitted from the sample, so actives are more common in it than they were. Unmarked numbers belong to inactive results. Cut-off read from the data, not from the text of the source: active = inhibition above about 30%; inconclusive = no clear call, values can overlap the other calls; inactive = below that.

The molecules below were run against Protein RecA (Mycobacterium tuberculosis (strain ATCC 25618 / H37Rv)) (UniProt P9WHJ3) (assay: Mtb RecA intein splicing inhibitors, primary screen, biochemical, fluorescence, HTS (AID 2221;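 note: 0% = vehicle wells and 100% = reference inhibitor control wells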)). Details: cell-free RecA intein splicing, hits give high values, concentration not given here.
Sequence of Protein RecA (Mycobacterium tuberculosis (strain ATCC 25618 / H37Rv)) (P9WHJ3 whole entry, looked up): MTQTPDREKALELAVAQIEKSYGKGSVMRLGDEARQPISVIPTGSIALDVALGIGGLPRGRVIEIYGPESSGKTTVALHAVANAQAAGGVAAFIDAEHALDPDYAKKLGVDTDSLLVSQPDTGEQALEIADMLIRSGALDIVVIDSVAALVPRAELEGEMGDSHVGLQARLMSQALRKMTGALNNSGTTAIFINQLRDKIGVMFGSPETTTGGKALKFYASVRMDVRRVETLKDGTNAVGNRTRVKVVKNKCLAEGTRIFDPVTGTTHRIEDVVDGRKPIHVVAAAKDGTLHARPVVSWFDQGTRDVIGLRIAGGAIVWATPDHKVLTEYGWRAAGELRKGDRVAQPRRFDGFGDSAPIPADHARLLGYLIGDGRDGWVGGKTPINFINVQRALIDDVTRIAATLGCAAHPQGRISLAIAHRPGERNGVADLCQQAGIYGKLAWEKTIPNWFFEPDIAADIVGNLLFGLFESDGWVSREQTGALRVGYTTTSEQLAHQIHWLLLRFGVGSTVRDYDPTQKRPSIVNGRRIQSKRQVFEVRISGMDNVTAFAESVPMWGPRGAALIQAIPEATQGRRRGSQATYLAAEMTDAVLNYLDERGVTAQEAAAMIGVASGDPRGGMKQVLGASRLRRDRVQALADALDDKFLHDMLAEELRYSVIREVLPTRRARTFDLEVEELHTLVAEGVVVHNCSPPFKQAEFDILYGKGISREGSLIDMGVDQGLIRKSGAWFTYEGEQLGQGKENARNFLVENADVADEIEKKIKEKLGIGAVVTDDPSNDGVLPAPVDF

SMILES	inhibition
CCC(c1nnnn1Cc1ccccc1)N(Cc1cc2cc(OC)ccc2[nH]c1=O)CC1CCCO1 (stereo unspecified)	-10.9%
CCOc1ccc(C2NC(=S)NC3=C2CCc2ccccc23)cc1 (stereo unspecified)	15%
Cc1cc(C)c(C)c(S(=O)(=O)N[C@@H](C)C(=O)OC(C)C(=O)NC(N)=O)c1C (stereo partly specified)	-2.04%
COC(=O)c1cn(C(=O)c2ccc(Cl)cc2)c2ccccc12	-1.64%
CCOP(=O)(OCC)C(Nc1ccc([N+](=O)[O-])cc1)c1ccc(Cl)cc1 (stereo unspecified)	5.51%
CCOC(=O)C1=C(c2ccccc2)NC(=S)NC1c1ccc(Cl)cc1 (stereo unspecified)	8.84%
Cc1ccc(CNC(=O)COc2ccc3c(c2)CCC3)cc1	1.94%
Cc1cc(C)c2c3c(sc2n1)C(c1ccccc1)C(C#N)=C(N)O3 (stereo unspecified)	-1.99%
CCC1=C(C(=O)OC)C(c2cc(OC)ccc2OC)C(C#N)=C(N)O1 (stereo unspecified)	-1.35%
CCn1c(CC(=O)Nc2ccccc2)nnc1SCC(=O)N1CCOCC1	-3.34%
CCCOc1ccc(Cl)cc1Nc1nc(NCCO)nc(N2CCCC2)n1	-0.826%
C#CCN1C(=O)C(O)(CC(=O)c2cc(OC)ccc2OC)c2ccccc21 (stereo unspecified)	2.4%
O=C(Cc1c[nH]c2ccccc12)OCCOC(=O)Cc1c[nH]c2ccccc12	1.52%
CC1=NN(c2ccc(Cl)c(C(=O)O)c2)C(=O)/C1=C/c1ccc(-c2ccccc2[N+](=O)[O-])o1	7.48%
CCOC(=O)c1ccc(Nc2cc3ccccc3c(=O)[nH]2)cc1	62.4% (active)
CCOc1ccccc1Nc1ccc2nonc2c1[N+](=O)[O-]	2.95%
COc1ccccc1CC(=O)NCCc1c[nH]c2ccccc12	3.54%
COc1ccc(/C=C2/C(=O)OCc3cc(OC)c(OC)cc32)c(OC)c1	-0.742%
CC(CCn1cccn1)NC(=O)CCc1nnc(CCc2ccccc2)o1 (stereo unspecified)	36.9% (active)
CCOC(=O)C(C)n1cnc2c(nnn2-c2ccc(F)cc2)c1=O (stereo unspecified)	-0.542%
O=S(N1CCCCCC1)C12CC3CC(CC(C3)C1)C2 (stereo unspecified)	-0.132%

SMILES	inhibition
NC(=O)C[C@@H]1NC(=O)CNC(=O)c2cc([N+](=O)[O-])cc(I)c2NCCC(C(N)=O)NC1=O (stereo partly specified)	1.58%
O=C1/C(=C\c2ccc3c(c2)OCO3)N2CCC1CC2	-0.267%
O=C(Nc1ccc(Cl)c(Cl)c1)c1ccccc1NC(=O)C1CC=CCC1C(=O)O (stereo unspecified)	0.473%
O=C(O)C1CCCN(CCC=C(c2ccccc2)c2ccccc2)C1 (stereo unspecified)	-1.43%
Cc1ccc(-n2nc3c(=O)n(C(C)C(=O)NCc4ccc5c(c4)OCO5)nc(C)c3c2C)cc1 (stereo unspecified)	3.2%
O=C1/C(=C/c2ccc3c(c2)OCO3)CCC/C1=C\c1ccc2c(c1)OCO2	30.4% (active)
C=CCN(C(=O)Nc1ccc2oc(C)nc2c1)c1ccccc1	1.61%
O=C(CN1CCCC1)Nc1sc2c(c1C(=O)Nc1ccccc1)CCCC2	-1.42%
Cn1c(=O)c2c(-c3cccc(Br)c3)c(C#N)c(N)nc2n(C)c1=O	-11.9%
COC(=O)c1sc(SC)c(S(=O)(=O)C(C)C)c1N/N=C(\C#N)S(=O)(=O)c1ccccn1	3.07%
O=S(=O)(O)Oc1c[nH]c2ccccc12	75% (active)
CN(C)S(=O)(=O)c1ccc(C(=O)NCCN=C2NS(=O)(=O)c3ccccc32)cc1	-1.53%
O=C(CCNS(=O)(=O)c1cccs1)N1CCN(c2ccc(F)cc2)CC1	-0.494%
CCOC(=O)c1c(C)[nH]c2c1-c1ccccc1C(=O)C2=O	97.6% (active)
COc1ccc(C(=O)NCCSc2ccccc2C)cc1	3.07%
CCN(C(=O)CSc1nnnn1-c1ccccc1OC)C1CCS(=O)(=O)C1 (stereo unspecified)	-4.51%
Cc1ccc(F)cc1NC(=O)Cc1nn(C)c(=O)c2ccccc12	-33.8%
O=C1NC(c2ccc(-c3ccccc3[N+](=O)[O-])o2)C(C(=O)c2ccc(Cl)cc2)C(O)(C(F)(F)F)N1 (stereo unspecified)	45% (active)
COc1ccc(N2CCN(C(=O)COc3ccc4c(C)cc(=O)oc4c3)CC2)cc1	-4.41%
CCCC/C(C)=N/NC(=O)NC1CCCCC1	-5.59%
O=C1COc2ccc(S(=O)(=O)Nc3ccc(OC(F)(F)F)cc3)cc2N1	-0.276%

SMILES	inhibition
CCOC(=O)C1=C(c2ccc(OC)cc2)C(=O)c2ccccc2C1=O	83.5% (active)
CN(C)S(=O)(=O)c1ccc2oc(SCC(=O)Nc3ccccc3F)nc2c1	-2.69%
COc1cc(C2C(C#N)=C(N)Oc3n[nH]c(-c4ccccn4)c32)cc(OC)c1OC (stereo unspecified)	17.2%
CCc1c(-c2ccccc2)nc(N)c(C#N)c1-c1cccs1	4.71%
O=C(CSc1nc2ccccc2c(=O)[nH]1)Nc1nc(-c2ccc(Br)cc2)cs1	1.49%
N#Cc1ccc(C2N=C(c3ccccc3)NO2)cc1 (stereo unspecified)	-0.394%
O=c1[nH]c2ccccc2n2c(-c3ccccc3)nnc12	33.2% (active)
Cc1nc2ccccn2c(=O)c1NC(=O)c1cccs1	-0.75%
Cc1ccc(NC(=O)OCc2cncs2)cc1	-1.45%
COc1ccc2sc(N(CCCN(C)C)C(=O)c3ccc(S(=O)(=O)N(C)C4CCCCC4)cc3)nc2c1	2.28%
O=C1Nc2cc(C(=O)N3CCC(N4CCCCC4)CC3)ccc2S/C1=C\c1ccccc1	1.2%
Cc1cc(C)n2nc(CNS(=O)(=O)c3c(F)c(F)c(F)c(F)c3F)nc2n1	33% (active)
COCCc1nn2c(=O)cc(COC(=O)c3cc(OC)c(OC)c(OC)c3)nc2s1	0.818%
O=C(CCCN1C(=O)/C(=C/c2ccccc2)SC1=S)Nc1ccc(O)cc1	45.1% (active)
O=C(Oc1ccc(Br)cc1C(=S)N1CCOCC1)c1cccc([N+](=O)[O-])c1	32.3% (active)
Cc1cc(=O)n2nc(N3CCC(C(=O)Nc4c(F)c(F)c(F)c(F)c4F)CC3)sc2n1	0.056%
COC(=O)C1=C(C(=O)OC)C(c2cc([N+](=O)[O-])ccc2O)c2sc(=O)[nH]c2S1 (stereo unspecified)	-7.2%
COC(=O)c1ccc(-n2cnc3ccccc32)nc1	-0.81%
COc1ccc(C2CC(c3cccs3)Nc3nnnn32)cc1 (stereo unspecified)	2.29%
